Reference: PubChem BioAssay AID1159580 (chemical genetic matrix, 2015)
Where “and” joins values, the source holds several entries; their conditions need not be identical. Equal entries are not always repeated. Hit rate of the full screen: of about 5,500 compounds, about 2,000 (36%) were called active. Another 18% or so got no clear call; they are omitted. No stated cut-off is given here; in the data, active means normalized growth mostly below about 0.91 (no sharp cut-off); inconclusive means no clear call, values can overlap the other calls; inactive means mostly above about 0.92. The list shows a part of the results.

Assay: chemical genetic growth profiling, strain panel (AID 1159580);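 further: tested at 20 µM; growth read once vehicle control cultures reached saturation at 30 °C; 1 = growth at the plate median or of vehicle wells; lower values mean less growth of the strain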
Conditions: S. cerevisiae deletion strains, growth OD

Measured: normalized growth

Oc1ccc2c(c1)OCC1(O)Cc3cc(O)c(O)cc3C21 (stereo unspecified)
inactive: locus YAL021C, strain ccr4, active compounds read low 1.03 | locus YAL026C, strain drs2, active compounds read low 1.03 | locus YAL030W, strain snc1, active compounds read low 1.02 | locus YBL061C, strain skt5, active compounds read low 1.03 | locus YBR009C, strain hhf1, active compounds read low 1.01 | locus YBR021W, strain FUR4, active compounds read low 1.04 | locus YBR023C, strain chs3, active compounds read low 1.03 | locus YBR171W, strain sec66, active compounds read low 1.04 | locus YBR229C, strain ROT2, active compounds read low 1.01 | locus YBR231C, strain swc5, active compounds read low 1.01 | locus YBR279W, strain paf1, active compounds read low 1.02 | locus YCL011C, strain gbp2, active compounds read low 1.03 | locus YCL016C, strain dcc1, active compounds read low 1.03 | locus YCL029C, strain bik1, active compounds read low 1.01 | locus YCL061C, strain MRC1, active compounds read low 1.02 | locus YCL069W, strain vba3, active compounds read low 1.03 | locus YCR088W, strain abp1, active compounds read low 1.02 | locus YDL005C, strain med2, active compounds read low 1.03 | locus YDL035C, strain GPR1, active compounds read low 1.03 | locus YDL040C, strain nat1, active compounds read low 1.02 | locus YDL074C, strain BRE1, active compounds read low 0.936 | locus YDL101C, strain DUN1, active compounds read low 0.958 | locus YDL185W, strain tfp1, active compounds read low 0.964 | locus YDL192W, strain arf1, active compounds read low 1.01 | locus YDR001C, strain nth1, active compounds read low 1.03 | locus YDR069C, strain doa4, active compounds read low 1.01 | locus YDR101C, strain arx1, active compounds read low 1.07 | locus YDR137W, strain rgp1, active compounds read low 1.15 | locus YDR150W, strain NUM1, active compounds read low 1 | locus YDR159W, strain sac3, active compounds read low 1.05 | locus YDR162C, strain NBP2, active compounds read low 0.976 | locus YDR195W, strain ref2 1.02 | locus YDR297W, strain sur2, active compounds read low 1.02 | locus YDR318W, strain mcm21, active compounds read low 0.98 | locus YDR334W, strain swr1, active compounds read low 1.03 | locus YDR335W, strain msn5, active compounds read low 1.01 | locus YDR388W, active compounds read low 0.978 | locus YDR392W, strain spt3, active compounds read low 1.03 | locus YDR502C, strain sam2, active compounds read low 0.996 | locus YEL003W, strain gim4, active compounds read low 1.02 | locus YEL037C, strain rad23, active compounds read low 1.02 | locus YEL061C, strain CIN8 (second series), active compounds read low 1.04 | locus YER015W, strain faa2, active compounds read low 1.01 | locus YER016W, strain bim1, active compounds read low 1.03 | locus YER110C, active compounds read low 0.996 | locus YER111C, strain swi4, active compounds read low 1.03 | locus YER155C, strain BEM2 (second series), active compounds read low 1.03 | locus YER155C, strain BEM2, active compounds read low 1.04 | locus YER167W, strain BCK2, active compounds read low 1.04 | locus YFR010W, strain ubp6, active compounds read low 1.02 | locus YGL078C, strain dbp3, active compounds read low 0.986 | locus YGL086W, strain mad1, active compounds read low 0.996 | locus YGL167C, strain pmr1, active compounds read low 1.02 | locus YGL173C, strain kem1, active compounds read low 1.03 | locus YGL227W, strain vid30, active compounds read low 1.04 | locus YGL240W, strain doc1, active compounds read low 1.02 | locus YGL248W, strain PDE1, active compounds read low 0.989 | locus YGL253W, strain hxk2, active compounds read low 1.02 | locus YGR078C, strain PAC10, active compounds read low 0.977 | locus YGR135W, strain pre9, active compounds read low 0.945 | locus YGR229C, strain SMI1, active compounds read low 0.968 | locus YGR252W, strain gcn5, active compounds read low 1.06 | locus YHR013C, strain ard1, active compounds read low 1.07 | locus YHR027C, strain rpn1, active compounds read low 1.02 | locus YHR030C, strain SLT2, active compounds read low 0.995 | locus YHR079C, strain IRE1 (second series), active compounds read low 0.993 | locus YHR079C, strain IRE1, active compounds read low 0.992 | locus YHR094C, strain hxt1, active compounds read low 1 | locus YHR129C, strain ARP1, active compounds read low 0.98 | locus YHR142W, strain chs7, active compounds read low 1.05 | locus YHR200W, strain rpn10, active compounds read low 1.01 | locus YIL066C, strain RNR3, active compounds read low 1.03 | locus YIL073C, strain SPO22, active compounds read low 0.964 | locus YIL125W, strain kgd1, active compounds read low 1.01 | locus YIR030C, strain dcg1, active compounds read low 1 | locus YJL092W, strain hpr5, active compounds read low 1.03 | locus YJL095W, strain BCK1 (second series), active compounds read low 1.02 | locus YJL095W, strain BCK1, active compounds read low 0.88 and 0.999 | locus YJL115W, strain asf1, active compounds read low 1.04 | locus YJL129C, strain trk1, active compounds read low 1.09 | locus YJL134W, strain LCB3, active compounds read low 1.01 | locus YJL154C, strain vps35, active compounds read low 1.03 | locus YJL164C, strain tpk1, active compounds read low 1.03 | locus YJL166W, strain qcr8, active compounds read low 1.02 | locus YJL168C, strain set2, active compounds read low 0.983 | locus YJL187C, strain SWE1 (second series), active compounds read low 0.922
